# Source: PubChem BioAssay (EPA / NIEHS)
# Activity calls are given as the source filed them. The calls were made as follows: active = hit-call score of the fitted dose curve at least 0.9, where 1 is the maximum; inactive = score below 0.9.
# Experiment: Tanguay_ZF_120hpf_MORT: Oregon State University Tanguay Lab 120 Hour Post-fertilization zebrafish Assay for Mortality (AID 2284399)
# In short: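 Mortality, recorded present/absent via brightfield imaging at 24 and 120 hpf, in 5D zebrafish embryos exposed statically from 6 hpf after pronase chorion removal. Exposure at 28C, 0.64% DMSO vehicle, DMSO baseline.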
Compound,AC50,outcome
OCC(F)(F)OC(F)(F)C(F)(F)OC(F)(F)C(F)(F)OC(F)(F)CO,57.6 µM (active),
OCC(F)(F)OC(F)(F)C(F)(F)OC(F)(F)C(F)(F)OC(F)(F)F,,inactive
FC(F)(F)C(F)(C(F)(F)F)C(F)(F)C(F)(F)CC1CO1 (centres undefined),,inactive
O=C(O)C(F)(F)C(F)(F)C(=O)O,,inactive
NC(=O)C(F)(F)C(F)(F)F,,inactive
COC(=O)C(F)(F)C(F)(F)OC(F)(C(F)(F)F)C(F)(F)OC(F)=C(F)F (centres undefined),22.2 µM (active),
O=S(=O)(F)C(F)(F)C(F)(F)C(F)(F)C(F)(F)C(F)(F)C(F)(F)C(F)(F)C(F)(F)F,,inactive
O=C(O)C(F)(F)OC(F)(F)C(F)(F)OC(F)(F)F,,inactive
O=C(O)C=CC(F)(C(F)(F)F)C(F)(F)F,,inactive
CC(O)C(F)(F)C(F)(F)F (centres undefined),,inactive
O=C(O)C(F)(F)OC(F)(F)C(F)(F)OC(F)(F)C(=O)O,,inactive
OCC(F)(F)OC(F)(F)C(F)(F)OC(F)(F)CO,,inactive
O=C(O)C(F)(OC(F)(F)C(F)(F)C(F)(F)F)C(F)(F)F (centres undefined),,inactive
C=CC(=O)OCC(F)(F)C(F)F,64 µM (active),
